Screening data deposited in PubChem BioAssay by National Center for Advancing Translational Sciences (NCATS).
KB-V1 MDR tox – qHTS assay for MDR1-selective chemotherapeutics: Primary screen using the drug-selected MDR subline cells KB-V1. 3.4% of 400,000 active. Potency, µM (doses to about 46.1 µM), actives largely listed as cytotoxic. AID 1347076, 2019. KB-V1 MDR cells viability, CellTiter-Glo, 72 h; note: nearly all actives have a fitted effect of over 60% in size
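KB-V1 cells (P-gp-expressing MDR subline of KB-3-1) in phenol-red-free DMEM with 10% FBS were exposed to library compounds over a concentration series for 72 h at 37 degrees C. Viability read by CellTiter-Glo luminescence; concentration-effect curves fitted after normalization.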
KB-3-1 cytotox – qHTS assay for MDR1-selective chemotherapeutics: Primary screen using the parental adenocarcinoma cell KB-3-1 | 1.4% of 400,000 active | KB-3-1 viability, CellTiter-Glo ATP luminescence, 72 h | Potency, µM (highest dose often 46.1 µM), hits mostly cytotoxic; note: nearly all actives have a fitted effect of over 60% in size
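Cytotoxicity in the drug-sensitive parental line KB-3-1 was scored as loss of CellTiter-Glo luminescence following 72 h incubation with compound. Values come from curve fitting of normalized concentration-response data.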
HT1080NT lethal – qHTS for induction of synthetic lethality in tumor cells producing 2HG: qHTS for the HT-1080-NT fibrosarcoma cell line; AID 686970, 2013; HT-1080-NT fibrosarcoma viability, CellTiter-Glo ATP luminescence, 48 h; 1.6% of 360,000 active; Potency, µM (titrated, usually from 46.1 µM), usual class: cytotoxic;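 note: NT is the 2HG producing partner of a matched IDH1 knockdown line; nearly all actives have a fitted effect of over 55% in size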
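Luminescent CellTiter-Glo readout after 48 hours of compound exposure at 37 degrees C defined viability of HT-1080-NT cells. Activity was normalized to DMSO wells and cell-free media wells; concentration-response curves were fitted and assigned curve classes.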
HT1080 IDH1KD tx – qHTS for induction of synthetic lethality in tumor cells producing 2HG: qHTS for the HT-1080-IDH1KD cell line; HT-1080 IDH1 knockdown viability, ATP luminescence, 48 h; Potency, µM (titrated, usually from 46.1 µM), usual class: cytotoxic; 2% of 360,000 active; AID 686971, 2013
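Cytotoxicity counter-line: IDH1KD HT-1080, 48 h, CellTiter-Glo. Curves classed by r2, magnitude and activity.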
HepG2 tox – qHTS for Inhibitors of TGF-b: Cytotox Counterscreen; HepG2 CAGA-GFP viability, ATP luminescence, 18 h; Potency, µM (highest dose often 46.1 µM), hits mostly cytotoxic; 0.76% of 410,000 active; AID 588856, 2011
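HepG2 CAGA-GFP cells (1000/well, DMEM with 1% FBS) received compound, then TGF-beta at 500 pg/mL final, and were incubated 18 hours at 37 degrees C. Viability was read by CellTiter-Glo luminescence. Media-only wells were set as complete cell-killing and DMSO as no toxicity.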
TGFb inhibitor – qHTS for Inhibitors of TGF-b; HepG2 CAGA-GFP TGF-b/SMAD3 reporter, GFP fluorescence, 18 h; TGF-beta stimulated, 500 pg/mL final; 1.2% of 410,000 active; Potency, µM (top dose mostly 46.1 µM), actives largely listed as inhibitors; note: nearly all actives have a fitted effect of over 65% in size
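Inhibition was scored as loss of TGF-beta-induced (500 pg/mL final, 18 hours, 37 degrees C) GFP in HEPG2 cells carrying a CAGA-GFP reporter, in DMEM with 1% FBS. Well GFP was summed per cell; Activity was normalised to unstimulated and stimulated DMSO wells, then concentration-response fitting.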
Of the large screens only hits and unclear results are named; the others gave an inactive call; ! = repeats disagree. The list is not random: actives were taken first. Their share in the collection is about 6.6%. Calls come from the whole dose curve; as a rule, active = well fitted curve in the direction sought with a large enough effect; inconclusive = small, poorly fitted or top-dose-only effect, or another doubt; inactive = no such curve, though single readings can be large; an effect the other way counts as inactive or inconclusive.

O=C1NC(=O)C(CCc2ccncc2)(Cc2cccc(Cl)c2Cl)C(=O)N1c1ccc(Br)cc1 (stereo unspecified)	KB-V1 MDR tox 8.2µM, KB-3-1 cytotox 5.2µM, HT1080NT lethal 16µM, HT1080 IDH1KD tx 8.2µM
CCc1ccc(N2C(=O)NC(=O)C(CCc3ccncc3)(CCc3ccncc3)C2=O)cc1	none
CC(Cc1ccccc1)NCc1ccccc1O (stereo unspecified)	none
Cc1cc2oc(=O)cc(-c3ccccc3)c2c(C)c1-c1ccc(CO)cc1	TGFb inhibitor inconclusive
Cc1nnc(NC(=O)c2cccn(Cc3ccc(Cl)cc3)c2=O)s1	none (no result: HT1080NT lethal, HT1080 IDH1KD tx)
Cc1ccc(-n2c(/C=C/c3ccccc3)nc3ccccc3c2=O)cc1Cl	TGFb inhibitor inconclusive (no result: HT1080NT lethal, HT1080 IDH1KD tx)
Oc1c(Cl)cccc1Cc1cc(Cl)cc(Cl)c1O	KB-V1 MDR tox inconclusive, KB-3-1 cytotox inconclusive, HT1080NT lethal inconclusive, HT1080 IDH1KD tx inconclusive, TGFb inhibitor 11.2µM
CC(Cc1ccccc1)NCC(=O)Nc1cc(N(C)C)nc2ccccc12 (stereo unspecified)	KB-V1 MDR tox inconclusive, HT1080NT lethal inconclusive, HT1080 IDH1KD tx 23µM
Cc1cccc(-c2nc3ccc(C(=O)N4CCC5(CC4)OCCO5)cc3nc2-c2cccc(C)c2)c1	KB-3-1 cytotox inconclusive, HT1080NT lethal inconclusive, HT1080 IDH1KD tx inconclusive, TGFb inhibitor inconclusive
COc1ccc2cc1Oc1ccc(cc1)C[C@H]1c3cc(c(OC)cc3CCN1C)Oc1c(OC)c(OC)cc3c1[C@@H](C2)N(C)CC3	none
COc1ccccc1S(=O)(=O)N(C)C[C@@H]1Oc2cc(C#CCC(C)C)ccc2S(=O)(=O)N([C@H](C)CO)C[C@@H]1C	KB-3-1 cytotox inconclusive, TGFb inhibitor inconclusive
CN(C)CC(C(=O)Cc1ccccc1)c1ccccc1 (stereo unspecified)	KB-V1 MDR tox inconclusive, KB-3-1 cytotox 8.2µM, HT1080NT lethal 16.4µM, HT1080 IDH1KD tx 8.2µM, TGFb inhibitor inconclusive
COc1cc([C@@H]2c3cc4c(c(O)c3C[C@H]3COC(=O)[C@@H]32)OCO4)cc(OC)c1OC	KB-V1 MDR tox 4.11µM, KB-3-1 cytotox 0.517µM, TGFb inhibitor inconclusive (no result: HT1080NT lethal, HT1080 IDH1KD tx)
Oc1c(Cl)cc(Cl)cc1CN1CCN(Cc2ccccc2)CC1	none
CN1C[C@H](CNC(=O)OCc2ccccc2)C[C@@H]2c3cccc4c3c(cn4C)C[C@H]21	HT1080NT lethal inconclusive, HT1080 IDH1KD tx 23.1µM, TGFb inhibitor inconclusive
Cc1ccccc1-c1nc(CN2C(=O)CN=C(c3ccccc3)c3ccccc32)c(C)o1	TGFb inhibitor inconclusive (no result: KB-V1 MDR tox, KB-3-1 cytotox, HT1080NT lethal, HT1080 IDH1KD tx)
C[C@H]1COC2=C1C(=O)C(=O)c1c2ccc2c1CCCC2(C)C	KB-3-1 cytotox inconclusive, HT1080NT lethal inconclusive, HepG2 tox 10µM, TGFb inhibitor 4.5µM
Cc1ccc(C(=O)N[C@@H](C)CN2C3=NC[C@H](Cc4ccccc4)N3C[C@H]2Cc2ccc(O)cc2)cc1Br	KB-3-1 cytotox inconclusive, HT1080NT lethal inconclusive, HT1080 IDH1KD tx inconclusive, HepG2 tox 11µM, TGFb inhibitor 13µM
CCOC(=O)[C@]12Cc3cc(Cl)ccc3[C@H]1N(Cc1ccccc1)C(=O)c1ccccc12	KB-V1 MDR tox 23.1µM!, KB-3-1 cytotox inconclusive, TGFb inhibitor inconclusive
ClCCN(CCCl)c1ccc(C=Nc2ccncc2)cc1	none (no result: HT1080NT lethal, HT1080 IDH1KD tx)
C=C(C=O)C[C@@H]1C[C@H](O)C2OC3C[C@]4(C)OC5/C=C\CC6OC7C(CC=CCC6OC5CCCC4OC3CC2O1)OC1CC2OC3CC(=O)OC3C[C@@H](C)C[C@@]2(C)OC1C[C@@H]7C (stereo partly specified)	KB-V1 MDR tox 8.2µM, KB-3-1 cytotox 4.61µM, HT1080NT lethal 8.2µM, TGFb inhibitor inconclusive (no result: HT1080 IDH1KD tx, HepG2 tox)
COc1cc([C@@H]2c3cc4c(cc3C[C@H]3COC(=O)[C@@H]32)OCO4)cc(OC)c1O	KB-3-1 cytotox inconclusive (no result: HT1080NT lethal, HT1080 IDH1KD tx)
O=C(c1ccc2c(c1)ncn2C1CCCCC1)N1CCC2(CC1)OCCO2	KB-V1 MDR tox 9.2µM, KB-3-1 cytotox inconclusive, HT1080NT lethal inconclusive, HT1080 IDH1KD tx inconclusive
N#Cc1c(Br)n(C2OC(CO)C(O)C2O)c2ncnc(N)c12 (stereo unspecified)	KB-V1 MDR tox inconclusive, KB-3-1 cytotox inconclusive, HT1080NT lethal 7.3µM, HT1080 IDH1KD tx 3.3µM, TGFb inhibitor inconclusive
COc1cc([C@@H]2c3cc4c(cc3[C@H](OC(C)=O)[C@H]3COC(=O)[C@@H]23)OCO4)cc(OC)c1OC	KB-V1 MDR tox inconclusive, KB-3-1 cytotox 0.651µM, TGFb inhibitor inconclusive (no result: HT1080NT lethal, HT1080 IDH1KD tx)
COc1cc(C2c3cc4c(cc3CC3COC(=O)C32)OCO4)cc(OC)c1OC (stereo unspecified)	KB-V1 MDR tox 0.581µM, KB-3-1 cytotox 0.92µM, HT1080NT lethal 0.366µM, HT1080 IDH1KD tx 0.231µM, TGFb inhibitor inconclusive
CC1(C)c2[nH]c3ccccc3c2C[C@@H]2C(=O)N(Cc3ccccc3F)C(=O)N21	KB-V1 MDR tox inconclusive, KB-3-1 cytotox inconclusive, TGFb inhibitor inconclusive (no result: HT1080NT lethal, HT1080 IDH1KD tx)
C#CCN1C(=O)C(O)(CC(=O)c2ccc(OC)c(OC)c2)c2ccccc21 (stereo unspecified)	KB-V1 MDR tox 18µM, KB-3-1 cytotox inconclusive, HT1080 IDH1KD tx inconclusive
CCOC(=O)[C@]12Cc3cc(C)ccc3[C@H]1N(Cc1ccccc1)C(=O)c1cc(OC)ccc12	KB-V1 MDR tox 9.2µM, KB-3-1 cytotox 18.4µM, HT1080NT lethal inconclusive, HT1080 IDH1KD tx 20.6µM (no result: HepG2 tox, TGFb inhibitor)
COc1cc(C2c3cc4c(c(O)c3CC3COC(=O)C32)OCO4)cc(OC)c1OC (stereo unspecified)	KB-V1 MDR tox 0.184µM!, KB-3-1 cytotox 0.0082µM!, HT1080NT lethal 0.0052µM, HT1080 IDH1KD tx inconclusive
C#CC(C)(CC)NC(=O)Cn1nnc(-c2ccc(OCc3ccccc3C)cc2)n1 (stereo unspecified)	KB-V1 MDR tox inconclusive, TGFb inhibitor inconclusive (no result: HT1080NT lethal, HT1080 IDH1KD tx)
CCCc1nc(SC)ncc1C(=O)Nc1ccc(Cl)cc1C(=O)c1ccccc1	none (no result: HT1080NT lethal, HT1080 IDH1KD tx)
